Reference: the supplement of paper PMC6555819

Tests used:
Assay in all cases: PBM binding z-score (relative to random genomic background probes); higher = stronger binding; sequences stand for … in GC…GCGATTGACAGCGTAGAATGAAGG
[1] = tested on: RARb homodimer (NR concentration 270 nM)
Method in brief: (§1)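 Each nuclear receptor dimer, without ligand, was incubated for 1 h on custom Agilent 4×180K protein-binding microarrays. Binding was detected with antibodies against each partner (one per run), and scanned fluorescence was regression-normalized. The binding z-scores are referenced to random human genomic background probes.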

[2] = tested on: RARg:RXRa (NR concentration 270 nM, RXRa partner concentration 90 nM)
Method in brief: as §1

[3] = tested on: RARg homodimer (NR concentration 270 nM)
Method in brief: as §1

[4] = tested on: RXRa DBDmut IVT, anti-RXR (DBD mutation: RXRa K156A/R161A, NR concentration 90 nM)
Method in brief: as §1

[5] = tested on: RXRa homodimer (NR concentration 180 nM)
Method in brief: as §1

[6] = tested on: THRa:RXRa (NR concentration 90 nM, RXRa partner concentration 90 nM)
Method in brief: as §1

[7] = tested on: THRa homodimer (NR concentration 90 nM)
Method in brief: as §1

[8] = tested on: VDR homodimer (NR concentration 270 nM)
Method in brief: as §1

Row | Sequence | PBM binding z-score [1] | PBM binding z-score [2] | PBM binding z-score [3] | PBM binding z-score [4] | PBM binding z-score [5] | PBM binding z-score [6] | PBM binding z-score [7] | PBM binding z-score [8]
1 | ATATGTAGCTTAGCTGGGGTCATTCAGACTAGGC | 3.13 | 3.19 | 2.02 | 1.54 | 5.09 | 3.92 | 2.85 | 3.19
2 | CCGACTGGGGCAGAAAGGTTACCTTACCATCCGG | 1.97 | 1.25 | 0.987 | -0.233 | 1.28 | 1.39 | 0.772 | -0.247
3 | TAGCCTAGGTCATGCGGGCAAGTATAGTGTCGGC | 3.16 | 4 | 4.38 | 0.563 | 3.03 | 2.89 | 0.9 | 0.528
4 | TTACCAAGGTGAGCTGAGGTCCTTGATCCAACTC | 0.469 | 0.18 | 0.227 | -0.639 | 0.399 | 3.79 | 0.733 | -0.397
5 | TATACAGGGTCAAAGGCCAGAGTGCGAATGTCGA | 3.58 | 5.91 | 5 | 3.25 | 7.4 | 3.57 | 0.842 | 3.38
6 | CCTACTGGGCCAAAGGTCATGGATTCCAATGCTC | 4.97 | 6.18 | 5.26 | 0.383 | 6.66 | 3.73 | 1.02 | 1.54
7 | CCTACTGGGCCACGAAAGGTCATAGATTCAGTGA | 4.58 | 4.73 | 4.53 | -0.0363 | 4.95 | 3.84 | 0.901 | 1.31
